Test results from PubChem BioAssay.
Active and inactive are the calls of the source.

Key:
[1] = small molecules captured by biotinylated probe aFSTL3 – biochemical, small-molecule microarray, fluorescence 635/667, stem cell growth factor project, primary screen (AID 1064); conditions: higher = more signal;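 note: measures binding of the biotinylated anti-FSTL3 antibody to printed compounds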
[2] = binders from COS7 lysate, DM2A8 probe, primary screen, torsin A project, cell lysate, small-molecule microarray, fluorescence 635/667 (AID 1065); conditions: higher = more signal, COS7 lysate expressing mutant human TOR1A
[3] = small molecules captured by biotinylated probe aFGF2 – biochemical, small-molecule microarray, fluorescence 635/667, stem cell growth factor project, primary screen (AID 1067); conditions: higher = more signal;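 note: measures binding of biotinylated aFGF2 protein to printed compounds on slides; z-score merges feature fluorescence and signal-to-noise across triplicate slides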
[4] = small molecules captured by biotinylated probe aFGF10 – biochemical, small-molecule microarray, fluorescence 635/667, stem cell growth factor project, primary screen (AID 1071); conditions: higher = more signal;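 note: score merges 667 nm spot intensity and signal to noise from triplicate slides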
[5] = molecular target: Neurogenic locus notch homolog protein 2 (Homo sapiens) (UniProt Q04721); assay: small molecules binding Notch2 protein – biochemical, small-molecule microarray, 635 nm fluorescence, stem cell growth factors, primary screen (AID 1073); conditions: higher = more signal
[6] = molecular target: Pro-neuregulin-1, membrane-bound isoform (Homo sapiens) (UniProt Q02297); assay: small molecules binding neuregulin-1 protein – biochemical, small-molecule microarray, fluorescence 635/667, psychiatric disease protein project, primary screen (AID 1075); conditions: NRG1 binding, 635 nm fluorescence, higher = more signal;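 note: score combines 667 nm spot fluorescence with signal to noise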
[7] = system: Neuregulin-1 EGF-like domain; assay: small molecules binding NRG1 EGF domain – biochemical, small-molecule microarray, 635 nm fluorescence, primary screen (AID 1081); conditions: higher = more signal;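 note: binding of the protein to compounds printed on small-molecule microarray slides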
[8] = FRG1 expression reporter modulators in myotubes – cell-based, C2C12 myotubes, firefly/Renilla luciferase, luminescence, FRG1 inhibition for FSHD, primary screen (AID 1084); conditions: FRG1 promoter luciferase, higher = more signal, called active from +8 up or from −8 down
[9] = small molecules captured by biotinylated probe aFST – biochemical, small-molecule microarray, fluorescence 635/667, stem cell growth factor project, primary screen (AID 1086); conditions: higher = more signal;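 note: score merges 667 nm fluorescence with signal-to-noise of each printed compound spot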
[10] = binders of probe aHhip on microarray, primary screen, stem cell growth factor project, biochemical, small-molecule microarray, fluorescence 635/667 (AID 1087); conditions: higher = more signal;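 note: score merges spot fluorescence at 667nm with spot signal to noise ratio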

Sequence of Pro-neuregulin-1, membrane-bound isoform (Homo sapiens) (Q02297 whole entry, looked up, the tested form may be a part, canonical isoform): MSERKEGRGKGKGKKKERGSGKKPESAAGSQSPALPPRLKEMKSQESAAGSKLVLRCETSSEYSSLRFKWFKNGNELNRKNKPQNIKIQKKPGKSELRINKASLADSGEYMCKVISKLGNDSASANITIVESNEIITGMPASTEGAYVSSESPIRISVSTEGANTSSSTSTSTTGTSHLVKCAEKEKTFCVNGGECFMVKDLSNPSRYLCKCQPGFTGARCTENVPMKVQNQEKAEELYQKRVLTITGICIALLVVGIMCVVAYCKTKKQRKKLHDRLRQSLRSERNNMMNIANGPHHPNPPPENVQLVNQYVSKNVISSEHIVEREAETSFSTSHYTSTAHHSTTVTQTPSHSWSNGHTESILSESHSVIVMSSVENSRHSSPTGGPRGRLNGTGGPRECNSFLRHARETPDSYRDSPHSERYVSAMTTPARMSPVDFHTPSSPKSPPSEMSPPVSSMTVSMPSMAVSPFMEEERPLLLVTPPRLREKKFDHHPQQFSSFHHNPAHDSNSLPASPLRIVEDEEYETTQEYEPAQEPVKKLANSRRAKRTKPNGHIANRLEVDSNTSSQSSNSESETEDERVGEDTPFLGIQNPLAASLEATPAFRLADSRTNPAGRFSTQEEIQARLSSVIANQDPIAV
Sequence of Neurogenic locus notch homolog protein 2 (Homo sapiens) (Q04721 whole entry, looked up, canonical isoform): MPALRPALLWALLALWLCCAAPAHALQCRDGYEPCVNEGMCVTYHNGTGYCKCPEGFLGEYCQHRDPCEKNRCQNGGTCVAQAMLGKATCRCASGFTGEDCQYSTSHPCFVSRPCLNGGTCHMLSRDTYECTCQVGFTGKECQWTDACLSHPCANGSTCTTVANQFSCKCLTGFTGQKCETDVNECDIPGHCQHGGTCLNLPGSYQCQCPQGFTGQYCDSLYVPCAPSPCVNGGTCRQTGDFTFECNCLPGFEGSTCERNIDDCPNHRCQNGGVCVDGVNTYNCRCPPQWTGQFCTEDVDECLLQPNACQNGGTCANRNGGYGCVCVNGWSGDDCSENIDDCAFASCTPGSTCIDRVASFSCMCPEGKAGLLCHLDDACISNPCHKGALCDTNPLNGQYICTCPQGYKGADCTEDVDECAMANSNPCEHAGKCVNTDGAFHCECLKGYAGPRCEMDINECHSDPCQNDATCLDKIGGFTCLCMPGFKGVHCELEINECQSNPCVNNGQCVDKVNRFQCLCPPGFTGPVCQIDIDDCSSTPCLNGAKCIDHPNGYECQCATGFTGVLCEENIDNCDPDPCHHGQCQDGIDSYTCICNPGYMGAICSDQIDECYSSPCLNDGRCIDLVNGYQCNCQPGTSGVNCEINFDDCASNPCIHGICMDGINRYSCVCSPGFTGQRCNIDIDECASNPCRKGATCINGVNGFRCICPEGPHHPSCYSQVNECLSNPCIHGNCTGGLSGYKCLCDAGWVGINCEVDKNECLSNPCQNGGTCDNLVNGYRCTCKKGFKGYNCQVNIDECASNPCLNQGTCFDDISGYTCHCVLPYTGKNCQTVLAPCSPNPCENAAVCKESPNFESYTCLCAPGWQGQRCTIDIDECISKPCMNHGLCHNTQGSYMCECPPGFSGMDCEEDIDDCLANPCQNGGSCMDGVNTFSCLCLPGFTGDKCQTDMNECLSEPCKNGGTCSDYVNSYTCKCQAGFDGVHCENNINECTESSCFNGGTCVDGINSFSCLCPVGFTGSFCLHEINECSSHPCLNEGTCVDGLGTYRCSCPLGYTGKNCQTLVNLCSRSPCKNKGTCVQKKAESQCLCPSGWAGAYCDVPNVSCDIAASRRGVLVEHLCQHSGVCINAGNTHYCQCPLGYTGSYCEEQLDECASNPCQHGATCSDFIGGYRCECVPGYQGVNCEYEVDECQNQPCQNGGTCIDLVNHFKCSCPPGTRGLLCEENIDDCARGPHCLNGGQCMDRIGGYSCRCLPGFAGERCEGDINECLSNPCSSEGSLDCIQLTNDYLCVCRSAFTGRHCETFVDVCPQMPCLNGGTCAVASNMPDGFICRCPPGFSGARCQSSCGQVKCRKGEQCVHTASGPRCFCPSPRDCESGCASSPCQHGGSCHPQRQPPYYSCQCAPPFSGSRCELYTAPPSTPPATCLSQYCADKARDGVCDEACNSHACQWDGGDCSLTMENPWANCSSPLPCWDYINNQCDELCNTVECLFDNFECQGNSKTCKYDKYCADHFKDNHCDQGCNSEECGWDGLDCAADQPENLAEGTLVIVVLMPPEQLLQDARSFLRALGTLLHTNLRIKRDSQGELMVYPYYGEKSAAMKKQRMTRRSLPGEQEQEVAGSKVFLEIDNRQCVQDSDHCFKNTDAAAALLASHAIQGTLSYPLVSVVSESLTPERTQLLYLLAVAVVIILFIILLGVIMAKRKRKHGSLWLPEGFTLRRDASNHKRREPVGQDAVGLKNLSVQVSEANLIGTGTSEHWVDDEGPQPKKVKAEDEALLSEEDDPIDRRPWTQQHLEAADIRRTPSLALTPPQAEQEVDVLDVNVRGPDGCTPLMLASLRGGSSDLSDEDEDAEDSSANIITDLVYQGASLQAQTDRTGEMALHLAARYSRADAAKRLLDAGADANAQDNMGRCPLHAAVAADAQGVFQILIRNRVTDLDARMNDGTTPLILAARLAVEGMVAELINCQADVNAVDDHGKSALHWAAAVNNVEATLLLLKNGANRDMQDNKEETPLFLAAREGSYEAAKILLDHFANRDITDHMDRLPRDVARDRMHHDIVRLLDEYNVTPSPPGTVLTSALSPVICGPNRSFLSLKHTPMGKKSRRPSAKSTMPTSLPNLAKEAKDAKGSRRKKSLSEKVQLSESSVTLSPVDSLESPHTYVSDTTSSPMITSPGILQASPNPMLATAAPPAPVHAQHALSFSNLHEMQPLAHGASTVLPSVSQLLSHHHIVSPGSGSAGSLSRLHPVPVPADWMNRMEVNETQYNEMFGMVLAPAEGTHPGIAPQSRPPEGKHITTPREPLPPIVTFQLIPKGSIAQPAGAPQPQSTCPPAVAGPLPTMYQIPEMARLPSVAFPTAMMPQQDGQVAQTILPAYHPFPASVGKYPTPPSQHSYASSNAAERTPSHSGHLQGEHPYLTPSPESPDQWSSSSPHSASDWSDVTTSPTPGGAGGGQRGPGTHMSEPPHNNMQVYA

Row | Compound | composite z-score [1] | composite z-score [2] | composite z-score [3] | composite z-score [4] | composite z-score [5] | composite z-score [6] | composite z-score [7] | z-score [8] | composite z-score [9] | composite z-score [10]
1 | COc1ccc(CCNC(=O)[C@@]2(c3ccc([N+](=O)[O-])cc3)CC(=O)N(C3CCCCC3)[C@@H]2c2ccc(CO)cc2I)cc1 | 0.897 | 0.0603 | 0.0903 | 0.33 | 0.964 | 0.486 | 0.827 | -1.64 (inactive) | -0.121 | 0.386
2 | C=CC[C@@]1(C(=O)NCCCOC)N=C(c2ccc(OCCCO)cc2)O[C@@H]1c1ccccc1CN=[N+]=[N-] | 0.227 | -0.448 | 0.106 | 0.744 | 1.43 | 1.79 | 1.03 | -1.97 (inactive) | 1.25 | -0.105
3 | COCCOC(=O)N1C(=O)[C@@]2(c3cc(C#CC4(O)CCCCCC4)ccc31)[C@H](C(N)=O)[C@H]1C(=O)O[C@H](c3ccccc3)[C@H](c3ccccc3)N1[C@@H]2c1ccc(OCCO)cc1 | -0.243 | 1.08 | 0.0664 | 0.69 | 1.42 | 0.775 | 1.22 | 1.1 (inactive) | 0.388 | 0.189
4 | C=CCC(OC(C)=O)[C@@H]1[C@@H](N(Cc2cccc3ccccc23)C(=O)c2ccc(C)cc2)c2cc(OCCCO)ccc2N1C(=O)Cc1ccc2ccccc2c1 (stereo not given in full) | 0.151 | -0.124 | 0.0348 | 0.021 | -0.0785 | -0.158 | -0.665 | -2.29 (inactive) | 0.0338 | 0.127
5 | COCCOC(=O)N1C(=O)[C@@]2(c3cc(C#CCC(C(=O)OC)C(=O)OC)ccc31)[C@H](c1ccc(O)cc1)N1[C@H](c3ccccc3)[C@H](c3ccccc3)OC(=O)[C@H]1[C@@H]2C(=O)N1CCc2cc(OC)c(OC)cc2C1 | 0.0804 | 0.838 | -0.0538 | 0.818 | 1.21 | 1.04 | 1.14 | 0.336 (inactive) | 0.186 | 0.224
6 | CC(CO)N1C(=O)[C@@H]2[C@H]3C(=O)OCC=C[C@H]3OC23C=CCN(c2ccc4ccccc4c2)C(=O)[C@@H]13 (stereo not given in full) | 0.865 | -1.47 | -0.149 | -0.451 | -1.19 | -1.2 | 0.632 | 0.621 (inactive) | -0.946 | -0.0994
7 | CN1C(=O)C2C=CC(C(O)c3ccc(I)cc3)N(N(c3ccccc3)c3ccccc3)C2C1=O (stereo not given) | 0.75 | -0.272 | -0.0507 | -0.454 | 0.333 | 0.495 | -0.0493 | 0.586 (inactive) | 0.428 | -0.176
8 | CCCCC(=C=CC[C@H](O)c1cccc(OCCO)c1)C[C@H](O)c1cc(Cl)cc(Cl)c1O | -0.288 | -0.027 | -0.0376 | 0.526 | -0.107 | 0.665 | 0.616 | -1.64 (inactive) | 0.137 | -0.197
9 | C[C@]1(C(=O)NC2CC2)c2ccccc2C(=O)N(Cc2cc(F)cc(C(F)(F)F)c2)[C@H]1c1ccc(CO)cc1 | -0.364 | -0.035 | -0.116 | -0.636 | -1.13 | 1.72 | 1.37 | -1.05 (inactive) | -0.527 | -0.256
10 | Cc1ccc(S[C@]2(C(=O)NC(C)C)CC(=O)N(Cc3ccccc3)[C@@H]2c2ccc(CO)cc2)cc1 | 0.466 | -0.488 | -0.0909 | -1 | -1.25 | 1.56 | 0.57 | -2.62 (inactive) | -0.604 | 0.0373
11 | COC(=O)C(CC#Cc1ccc2c(c1)[C@]1(C(=O)N2)[C@H](C(=O)N2CCN(c3ncccn3)CC2)[C@H]2C(=O)O[C@H](c3ccccc3)[C@H](c3ccccc3)N2[C@@H]1c1ccc(O)cc1)C(=O)OC | 2.65 | 0.987 | 0.374 | 1.01 | 1.53 | 1.44 | 1.31 | 1.41 (inactive) | 2.24 | 0.102
12 | COc1cc(Cc2cc3c(c(CCc4ccccc4)n2)[Si](C(C)C)(C(C)C)O[C@H]3c2ccccc2)cc(OC)c1OC | 0.962 | -0.133 | -0.0454 | 0.169 | -0.285 | -0.499 | -0.44 | -0.149 (inactive) | -0.273 | -0.0102
13 | CC(C)N1CC=CC23O[C@@H]4/C=C\CCCOC(=O)C4[C@H]2C(=O)N(C(C)CO)[C@@H]3C1=O (stereo not given in full) | -0.396 | -0.237 | -0.201 | -0.789 | -0.911 | 0.383 | 0.522 | -0.798 (inactive) | -0.588 | -0.303
14 | CO[C@H]1O[C@H](CO)[C@@H](OC(=O)Nc2cccc(F)c2)[C@H](OC(=O)c2cc3ccccc3[nH]2)[C@H]1OC(=O)c1cc2ccccc2[nH]1 | -0.277 | -0.108 | -0.0355 | 0.463 | -0.0665 | 1.33 | 0.24 | -1.46 (inactive) | -0.238 | -0.0726
15 | CN1C(=O)C2C=CC(C(O)c3cccs3)N(N(c3ccccc3)c3ccccc3)C2C1=O (stereo not given) | -0.128 | -0.493 | 0.0472 | 0.272 | 1.1 | 1.19 | 1.21 | -0.179 (inactive) | 0.379 | -0.0645
16 | CC(C)c1ccc(NN2C(C(O)C3CCCCC3)C=CC3C(=O)N(c4ccccc4)C(=O)C32)cc1 (stereo not given) | 0.249 | 0.333 | 0.224 | 0.509 | 1.6 | 1.22 | 1 | -1.09 (inactive) | 1.62 | 0.142
17 | CC(C)(C)OC(=O)CC[C@]1(C(=O)N2CCOCC2)COC(c2ccc(OCCCO)cc2)=N1 | -0.77 | 0.667 | 0.0476 | 0.0767 | 0.498 | 1.6 | 1.32 | -0.462 (inactive) | 0.163 | -0.0275
18 | CCCNC(=O)[C@@]1(Sc2ccc(C)cc2)CC(=O)N(Cc2cc(C(F)(F)F)cc(C(F)(F)F)c2)[C@@H]1c1ccc(CO)cc1 | 0.708 | -0.332 | -0.0363 | 0.0551 | -0.608 | -0.78 | 0.791 | 0.621 (inactive) | -0.486 | -0.236
19 | COc1cc(Cc2cc3c(c(-c4ccccc4)n2)[Si](C(C)C)(C(C)C)OC3)cc(OC)c1OC | 0.13 | 0.0203 | -0.141 | 0.305 | -0.374 | -0.289 | -0.683 | -0.277 (inactive) | 0.0647 | 0.0274
20 | COCCOC(=O)N1C(=O)[C@@]2(c3cc(C#CCNC(N)=O)ccc31)[C@H](c1ccccc1OCCO)N1[C@H](c3ccccc3)[C@H](c3ccccc3)OC(=O)[C@H]1[C@@H]2C(=O)N1CCCCCCC1 | 1.63 | 0.646 | 0.0495 | 0.57 | 0.725 | 0.665 | 1.1 | 0.515 (inactive) | 1.29 | 1
21 | CC(C)C(=C=CC[C@H](O)c1cccc(OCCO)c1)C[C@H](O)c1ccccn1 | -0.242 | -0.243 | -0.166 | 0.016 | -0.0938 | -0.272 | 1.05 | -0.29 (inactive) | -0.0565 | -0.0645
22 | COCCCNC(=O)[C@@]1(CCC(=O)OC(C)(C)C)N=C(c2ccc(OCCCO)cc2)O[C@H]1c1ccccc1 | 0.593 | 0.737 | 0.0584 | 0.186 | 1.23 | 1.64 | 1.3 | -1.79 (inactive) | 1.16 | 0.0424
